Where a name gives a salt, the structure may show the parent alone.
Tested on: hN + hpA co-culture (H1 iNGN2 human neurons + human primary astrocytes)
Test: presynaptic density (SYNAPSIN1 puncta per MAP2 neurite area), Z-score vs DMSO controls; higher = more presynaptic puncta (synapse-promoting)
Conditions: 3 µM; 72 h
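Note: immunostained co-cultures imaged by high-content microscopy, Z-score per plate against mean and SD of 0.1% DMSO wells, compounds added on differentiation day 18, analysed day 21.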

Row | Structure (SMILES) | presynaptic density (Z-score)
1 | CN1C(=O)C(Cc2c[nH]c3ccccc23)NC1=S (centres undefined) [5-(1H-Indol-3-ylmethyl)-3-methyl-2-thioxo-4-imidazolidinone] | -0.458
2 | O=C(Cc1ccc(-c2ccc(OCCN3CCOCC3)cc2)cn1)NCc1ccccc1 | -5.26
3 | CCc1cncnc1N1CCN(Cc2nc3ccc(C(F)(F)F)cc3[nH]2)CC1 | -0.739
4 | C[C@@H](Oc1cc(-n2cnc3ccc(CN4CCN(C)CC4)cc32)sc1C(N)=O)c1ccccc1C(F)(F)F | -1.83
5 | O=C(O)/C=C/c1ccc(Cn2ccnc2)cc1 [Ozagrel] | -0.554
6 | COc1ccc(C(=O)Nc2sc3c(c2C(N)=O)CCCC3)cc1OC | 0.457
7 | C[C@H](N[C@@H](CCc1ccccc1)C(=O)O)C(=O)N1CCC[C@H]1C(=O)O | -0.963
8 | O=C(Nc1cccc(Cl)c1)c1ccccn1 | 0.851
9 | C#CCN[C@@H]1CCc2ccccc21 [Rasagiline Mesylate] | 0.0894
10 | CCC(CC)CC1(C(=O)Nc2ccccc2SC(=O)C(C)C)CCCCC1 [Dalcetrapib (JTT-705] | -0.463
11 | O=c1cc(-c2cccc3c2Sc2ccccc2S3)oc(N2CCOCC2)c1 | -0.963
12 | CC(=O)O[C@]1(C(C)=O)CC[C@H]2[C@@H]3C=C(Cl)C4=CC(=O)[C@@H]5C[C@@H]5[C@]4(C)[C@H]3CC[C@@]21C [Cyproterone acetate] | -0.989
13 | CC(C)c1onc(-c2c(Cl)cccc2Cl)c1COc1ccc(/C=C/c2cccc(C(=O)O)c2)c(Cl)c1 | -0.576
14 | NC(=O)C1CCCc2c1[nH]c1ccc(Cl)cc21 (centres undefined) [6-Chloro-2,3,4,9-tetrahydro-1H-carbazole-1-carboxamide] | 0.159
15 | OC(CNCC(O)C1CCc2cc(F)ccc2O1)C1CCc2cc(F)ccc2O1 (centres undefined) [Nebivolol] | -0.196
16 | COc1ccc(CC(C)NCC(O)c2ccc(O)c(NC=O)c2)cc1 (centres undefined) | 0.254
17 | CN(C)CCOc1ccc(/C(=C(/CCCl)c2ccccc2)c2ccccc2)cc1 | -0.866
18 | COc1ccc2c(c1)c(CC(=O)N1CCOCC1)c(C)n2C(=O)c1ccc(Cl)cc1 | -0.448
19 | N#Cc1ccc(C(c2ccc(C#N)cc2)n2cncn2)cc1 | 0.0621
20 | COC(=O)CCSCc1ccc(-c2onc(C)c2NC(=O)OC(C)c2ccccc2Cl)cc1 (centres undefined) | -0.843

Row | Structure (SMILES) | presynaptic density (Z-score)
21 | Oc1ncnc2[nH]ncc12 [Allopurinol] | -0.774
22 | C=CC(=O)Nc1cccc(Oc2nc(Nc3ccc(N4CCN(C)CC4)cc3OC)ncc2Cl)c1 | -0.275
23 | CCOC(=O)C1=C(N)Oc2ccc(Br)cc2C1C(C#N)C(=O)OCC (centres undefined) | 0.81
24 | CCCc1nc2c(C)cc(-c3nc4ccccc4n3C)cc2n1Cc1ccc(-c2ccccc2C(=O)O)cc1 | -0.154
25 | NCC(=O)Nc1ccc(-n2nc(C(F)(F)F)cc2-c2ccc3c(ccc4ccccc43)c2)cc1 | -0.52
26 | O=C(c1ccc(Nc2nccc(-c3cc4ccccc4s3)n2)cc1)N1CCC(N2CCCC2)CC1 | 0.27
27 | COc1ccc([C@]2(C#N)CC[C@@H](C(=O)O)CC2)cc1OC1CCCC1 [Cilomilast] | -0.137
28 | Cc1cc(Nc2cc(N3CCN(C)CC3)nc(Sc3ccc(NC(=O)C4CC4)cc3)n2)n[nH]1 | -2.31
29 | O=c1ncn2nc(Sc3ccc(F)cc3F)ccc2c1-c1c(Cl)cccc1Cl | 0.626
30 | N#CC(=C(N)Sc1ccccc1N)C(C#N)=C(N)Sc1ccccc1N [1,4-Diamino-2,3-dicyano-1,4-bis[2-aminophenylthio]butadiene] | -0.048
31 | O=C(O)CCc1ccc(NCc2cccc(Oc3ccccc3)c2)cc1 [4-[[(3-Phenoxyphenyl)methyl]amino]benzenepropanoic acid] | -0.812
32 | C#Cc1cccc(Nc2ncnc3cc(OCCOC)c(OCCO)cc23)c1 | -0.577
33 | O=C(O)c1cccc(-c2noc(-c3ccccc3F)n2)c1 [Ataluren (PTC124)] | -0.0102
34 | NC(=O)c1ncn([C@@H]2O[C@H](CO)[C@@H](O)[C@H]2O)c1N | 0.26
35 | c1ccc(NCc2ccc(CNc3ccccn3)cc2)nc1 | -0.658
36 | COc1ccc(CNCc2cccc3ccccc23)cc1 | -1.02
37 | CC(C)NCCCn1c(Sc2cc3c(cc2I)OCO3)nc2c(N)ncnc21 | -0.039
38 | C1=N/C2=N/c3ccc(OCCN4CCCC4)c(c3)COC/C=C/COCc3cccc(c3)C(=C1)N2 [Pacritinib (SB1518)] | -1.08
39 | CCC(=O)NCC[C@@H]1CCc2ccc3c(c21)CCO3 | -1.53

Reference: the supplement of paper PMC10121225
